Laboratory results from PubChem BioAssay (NCATS).
Unmarked numbers belong to inactive results. The call rests on the fitted dose curve; in most records, active means well fitted curve in the direction sought with a large enough effect; inconclusive means small, poorly fitted or top-dose-only effect, or another doubt; inactive means no such curve, though single readings can be large or run the other way.

Test: Cellular Toxicity (caspase-3) BJ (AID 658)
Conditions: BJ fibroblasts, luminescence, normalized: DMSO 0%, staurosporine 100%; series mostly up to 91.7 µM; caspase-3 activation: at the top concentration
Source text: NIH Chemical Genomics Center [NCGC]
NIH Molecular Libraries Screening Centers Network [MLSCN]
National Institutes of Environmental Health Sciences [NIEHS]
National Toxicology Program [NTP]
We have developed a 1536-well cell-based assay for quantitative high throughput screening (qHTS) against a number of cell lines to determine in vitro caspase 3/7 activity of small molecules. This particular assay uses BJ cell line which is derived from normal human foreskin fibroblast.
NCGC Assay Protocol Summary:
The Caspase-Glo 3/7 assay (Promega) is a homogeneous method to measure caspase-3 and caspase-7 activities in cultured cells. The quantitation of caspase 3/7 activity is based on the cleavage of a peptide-aminoluciferin substrate. After caspase cleaves the substrate the free aminoluciferin is liberated and serves as the substrate of luciferase, which generates the light. The luminescent signal is proportional to amount of caspase 3/7 activity present.
Using the Caspase-Glo 3/7 assay, the amount of caspase 3/7 activity was measured in the BJ cell line with complete culture medium following compound treatment for 16 hours. The assay was performed in opaque white 1536-well plates. In the screen, staurosporine and tamoxifen were used as positive controls. Library compounds were measured for their ability to cause the activation of caspase 3/7 in the cell line, as reflected by an increase in luminescence signal, in a concentration-dependent manner. Data were normalized to the controls for basal activity (DMSO only) and 100% stimulation (10 uM staurosporine). AC50 values were determined from concentration-response data modeled with the standard Hill equation.
qHTS protocol for caspase 3/7 assay in the BJ cells
[Step] [Parameter] [Value] [Description]
1. Reagent; 5 uL; 1000 the BJ cells/well
2. Time; 5 hr; 37 °C incubation
4. Controls; 23 nL; Tamoxifen 0.23 uM to 100 uM & staurosporine 1.4 pM to 100 uM
5. Time; 16 hr; 37 °C incubation
6. Reagent; 5 uL; Caspase-Glo 3/7 reagent
7. Time; 1 hr; Room Temperature
8. Detection; Luminescence; Viewlux plate reader
Keywords: caspase 3/7, apoptosis, the BJ cell line, luminescence, NTPHTS, NTPHTS_NCGC, NIEHS, EPA, DSSTox, MLSMR, MLSCN, NIH Roadmap, qHTS, NCGC

SMILES	caspase-3 activation
CNC(=O)O/N=C/C(C)(C)S(C)=O (stereo not given)	0.158%
Oc1cccc(Cl)c1Cl	0.88%
FC(Cl)(Cl)Cl	-0.733%
O=[N+]([O-])c1ccccc1CCl	2.52%
ClCC(Cl)Cl	2.11%
C=C(Cl)CSC(=S)N(CC)CC	0.6%
Brc1cccc(-c2ccccc2)c1	1.32%
Cc1cccc(N)c1C	-0.718%
CC(C)(Cl)[N+](=O)[O-]	-0.417%
BrCC(Br)C1CCC(Br)C(Br)C1 (stereo not given)	0.262%
CCCCOC(=O)c1ccccc1N	-0.276%
BrC(Br)Br	-0.477%
Clc1cccc(Cl)c1Cl	0.628%
CCOS(C)(=O)=O	0.744%
N#CCCC#N	0.57%
COC(=O)c1ccccc1N	0.271%
O=C(O)C(Br)Br	0.135%
c1ccc(N=NNc2ccccc2)cc1	-0.509%
[O-][Cl+2]([O-])O	-1.92%
O=C(O)C(Cl)(Cl)Br	0.71%

SMILES	caspase-3 activation
Cl/C=C/CCl	0.0592%
CCC/C=N/O	0.671%
CC(C)C#N	-1.19%
C=CCOCC1CO1 (stereo not given)	-0.623%
C/C=C/C=O	0.0266%
Nc1c(Br)cc([N+](=O)[O-])cc1[N+](=O)[O-]	-1.36%
CC(C)(C)C(O)(CCc1ccc(Cl)cc1)Cn1cncn1 (stereo not given)	0.42%
CCCC[N+](=O)[O-]	1.13%
Cc1ccc(N)cc1Cl	0.979%
CN(C)C(=O)Nc1ccc(Cl)cc1	-0.791%
[N-]=[N+]=[N-]	-0.84%
C[N+](=O)[O-]	-0.754%
Clc1ccc(C(c2ccccc2Cl)C(Cl)(Cl)Cl)cc1 (stereo not given)	-0.75%
O=[N+]([O-])c1ccc(Cl)cc1	1.91%
Cc1ccc(N)c(N)c1	1.55%
CN(C)c1ccc(N)cc1	-6.76%
N#CCCCCC#N	-2.4%
ClCc1ccccn1	-0.023%
O=[N+]([O-])CCO	0.184%
Clc1ccccc1	-1.13%
